Test results: PubChem BioAssay AID1159580 (chemical genetic matrix, 2015)
Hit rate of the full screen: of about 5,500 compounds, about 2,000 (36%) were called active. About 18% were inconclusive and are not listed. No stated cut-off is given here; in the data, active means normalized growth mostly below about 0.91 (no sharp cut-off); inconclusive means no clear call, values can overlap the other calls; inactive means mostly above about 0.92. The list shows a part of the results.

Assay: chemical genetic growth profiling, strain panel (AID 1159580);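 further: tested at 20 µM; growth read once vehicle control cultures reached saturation at 30 °C; 1 = growth at the plate median or of vehicle wells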
Conditions: S. cerevisiae deletion strains, growth OD
[1] = locus YHR030C, strain SLT2, stronger effect = lower value
[2] = locus YHR079C, strain IRE1, stronger effect = lower value
[3] = locus YJL095W, strain BCK1, stronger effect = lower value
[4] = locus YJR066W, strain TOR1, stronger effect = lower value
[5] = locus YLR113W, strain HOG1, stronger effect = lower value
[6] = locus YNL183C, strain NPR1, stronger effect = lower value
[7] = locus YOR231W, strain MKK1, stronger effect = lower value
[8] = locus YPL256C, strain CLN2, stronger effect = lower value

Measured: normalized growth

CO/N=C(/C(=O)NC1C(=O)N2C(C(=O)OCOC(=O)C(C)(C)C)=C(/C=C\c3scnc3C)CSC12)c1csc(N)n1 (centres undefined)
inactive: locus YAL021C, strain ccr4, stronger effect = lower value 0.974 | locus YAL026C, strain drs2, stronger effect = lower value 1.01 | locus YAL030W, strain snc1, stronger effect = lower value 0.992 | locus YBL061C, strain skt5, stronger effect = lower value 1 | locus YBR009C, strain hhf1, stronger effect = lower value 0.98 | locus YBR023C, strain chs3, stronger effect = lower value 1 | locus YBR171W, strain sec66, stronger effect = lower value 1 | locus YBR231C, strain swc5, stronger effect = lower value 0.965 | locus YBR279W, strain paf1, stronger effect = lower value 1 | locus YCL011C, strain gbp2, stronger effect = lower value 1 | locus YCL016C, strain dcc1, stronger effect = lower value 1 | locus YCL069W, strain vba3, stronger effect = lower value 0.999 | locus YCR088W, strain abp1, stronger effect = lower value 0.999 | locus YDL005C, strain med2, stronger effect = lower value 0.999 | locus YDL040C, strain nat1, stronger effect = lower value 1 | locus YDR001C, strain nth1, stronger effect = lower value 1.01 | locus YDR069C, strain doa4, stronger effect = lower value 1.01 | locus YDR137W, strain rgp1, stronger effect = lower value 1.03 | locus YDR159W, strain sac3, stronger effect = lower value 0.902 | locus YDR195W, strain ref2 0.96 | locus YDR297W, strain sur2, stronger effect = lower value 1.01 | locus YDR334W, strain swr1, stronger effect = lower value 0.989 | locus YDR335W, strain msn5, stronger effect = lower value 1.01 | locus YDR392W, strain spt3, stronger effect = lower value 0.906 | locus YEL003W, strain gim4, stronger effect = lower value 0.995 | locus YEL037C, strain rad23, stronger effect = lower value 0.988 | locus YEL061C, strain CIN8 (second series), stronger effect = lower value 0.985 | locus YER015W, strain faa2, stronger effect = lower value 0.988 | locus YER016W, strain bim1, stronger effect = lower value 1.03 | locus YER111C, strain swi4, stronger effect = lower value 0.986 | locus YER155C, strain BEM2 (second series), stronger effect = lower value 0.875 | locus YFR010W, strain ubp6, stronger effect = lower value 0.998 | locus YGL167C, strain pmr1, stronger effect = lower value 1 | locus YGL173C, strain kem1, stronger effect = lower value 1 | locus YGL227W, strain vid30, stronger effect = lower value 1.03 | locus YGL240W, strain doc1, stronger effect = lower value 0.976 | locus YGL253W, strain hxk2, stronger effect = lower value 1.01 | locus YHR013C, strain ard1, stronger effect = lower value 1 | locus YHR027C, strain rpn1, stronger effect = lower value 1 | [1] 1.05 | [2] 1.04 | locus YHR142W, strain chs7, stronger effect = lower value 1.02 | locus YJL092W, strain hpr5, stronger effect = lower value 0.995 | locus YJL095W, strain BCK1 (second series), stronger effect = lower value 0.994 | [3] 1.01 | locus YJL115W, strain asf1, stronger effect = lower value 1 | locus YJL129C, strain trk1, stronger effect = lower value 1.01 | locus YJL154C, strain vps35, stronger effect = lower value 0.996 | locus YJL164C, strain tpk1, stronger effect = lower value 0.989 | locus YJL166W, strain qcr8, stronger effect = lower value 1 | locus YJL187C, strain SWE1, stronger effect = lower value 1 | [4] 1.01 | locus YKL160W, strain elf1, stronger effect = lower value 1 | locus YKR026C, strain gcn3, stronger effect = lower value 0.994 | locus YKR091W, strain srl3, stronger effect = lower value 0.993 | locus YLL001W, strain dnm1, stronger effect = lower value 0.953 | locus YLL026W, stronger effect = lower value 0.996 | locus YLL041C, strain sdh2, stronger effect = lower value 0.997 | locus YLR027C, strain aat2, stronger effect = lower value 1 | [5] 0.962 | locus YLR221C, strain rsa3, stronger effect = lower value 0.994 | locus YLR258W, strain gsy2, stronger effect = lower value 1.01 | locus YLR262C, strain YPT6 (second series), stronger effect = lower value 0.992 | locus YLR320W, strain mms22, stronger effect = lower value 0.955 | locus YLR342W, strain FKS1, stronger effect = lower value 1.01 | locus YLR357W, strain rsc2, stronger effect = lower value 0.942 | locus YLR370C, strain arc18, stronger effect = lower value 0.991 | locus YLR384C, strain iki3, stronger effect = lower value 1.02 | locus YML120C, strain ndi1, stronger effect = lower value 0.995 | locus YMR058W, strain fet3, stronger effect = lower value 0.991 | locus YMR125W, strain sto1, stronger effect = lower value 0.981 | locus YMR129W, stronger effect = lower value 0.992 | locus YMR205C, strain PFK2, stronger effect = lower value 0.99 | locus YMR231W, strain pep5, stronger effect = lower value 0.994 | locus YNL071W, strain lat1, stronger effect = lower value 0.999 | [6] 0.981 | locus YNL209W, strain ssb2, stronger effect = lower value 1.01 | locus YNL248C, strain rpa49, stronger effect = lower value 1.01 | locus YNL322C, strain KRE1 (second series), stronger effect = lower value 0.984 | locus YNR049C, strain mso1, stronger effect = lower value 0.991 | locus YOR001W, strain rrp6, stronger effect = lower value 0.973 | locus YOR070C, strain gyp1, stronger effect = lower value 1 | locus YOR080W, strain dia2, stronger effect = lower value 0.996 | locus YOR083W, strain WHI5, stronger effect = lower value 0.95 | locus YOR106W, strain vam3, stronger effect = lower value 1.01 | [7] 1.01 | locus YOR265W, strain rbl2, stronger effect = lower value 0.998 | locus YOR270C, strain vph1, stronger effect = lower value 1.04 | locus YOR290C, strain snf2, stronger effect = lower value 1.01 | locus YPL051W, strain arl3, stronger effect = lower value 1.01 | locus YPL078C, strain atp4, stronger effect = lower value 0.998 | locus YPL106C, strain sse1, stronger effect = lower value 1.01 | locus YPL240C, strain hsp82, stronger effect = lower value 1 | [8] 1.03

Cc1cc2nc3c(Cl)c(O)c4ccccc4c3nc2cc1C
inactive: locus YAR019C, strain CDC15, stronger effect = lower value 0.966 | locus YBL105C, strain PKC1, stronger effect = lower value 0.961 | locus YBR135W, strain CKS1, stronger effect = lower value 0.949 | locus YBR136W, strain MEC1, stronger effect = lower value 0.965 | locus YBR160W, strain CDC28, stronger effect = lower value 0.96 | locus YDL017W, strain CDC7, stronger effect = lower value 0.965 | locus YDL028C, strain MPS1, stronger effect = lower value 0.959 | locus YDL101C, strain DUN1, stronger effect = lower value 0.981 | locus YDL108W, strain KIN28, stronger effect = lower value 0.954 | locus YDL132W, strain cdc53, stronger effect = lower value 0.966 | locus YDL214C, strain PRR2, stronger effect = lower value 0.818 | locus YDR052C, strain DBF4, stronger effect = lower value 0.953 | locus YDR054C, strain cdc34, stronger effect = lower value 0.965 | locus YDR226W, strain ADK1, stronger effect = lower value 0.949 | locus YER123W, strain YCK3, stronger effect = lower value 0.766 | locus YER133W, strain GLC7, stronger effect = lower value 0.87 | locus YFL009W, strain cdc4, stronger effect = lower value 0.969 | locus YFL029C, strain CAK1, stronger effect = lower value 0.946 | locus YFR003C, strain YPI1, stronger effect = lower value 0.962 | locus YFR019W, strain FAB1, stronger effect = lower value 0.887 | locus YFR028C, strain CDC14, stronger effect = lower value 0.958 | locus YGR040W, strain KSS1, stronger effect = lower value 0.724 | locus YGR052W, strain FMP48, stronger effect = lower value 0.722 | locus YGR092W, strain DBF2, stronger effect = lower value 0.487 | [2] 0.805 | locus YHR082C, strain KSP1, stronger effect = lower value 0.737 | locus YHR205W, strain SCH9, stronger effect = lower value 0.666 | locus YIL147C, strain SLN1, stronger effect = lower value 0.958 | [3] 0.749 | locus YJL128C, strain PBS2, stronger effect = lower value 0.944 | locus YJL157C, strain FAR1, stronger effect = lower value 0.778 | locus YJR016C, strain ILV3, stronger effect = lower value 0.955 | locus YJR066W, strain TOR1 (second series), stronger effect = lower value 0.64 | [4] 0.559 | locus YKL067W, strain YNK1, stronger effect = lower value 0.786 | locus YKL101W, strain HSL1, stronger effect = lower value 0.829 | locus YKL193C, strain SDS22, stronger effect = lower value 0.972 | locus YKL203C, strain TOR2, stronger effect = lower value 0.766 | [5] 0.877 | locus YLR403W, strain SFP1, stronger effect = lower value 0.663 | locus YML070W, strain DAK1, stronger effect = lower value 0.852 | locus YMR001C, strain CDC5, stronger effect = lower value 0.959 | locus YMR277W, strain FCP1, stronger effect = lower value 0.961 | locus YNL006W, strain LST8, stronger effect = lower value 0.974 | locus YNL161W, strain CBK1, stronger effect = lower value 0.971 | [6] 0.739 | locus YNL207W, strain RIO2, stronger effect = lower value 0.961 | locus YNL222W, strain SSU72, stronger effect = lower value 0.955 | locus YOL078W, strain AVO1, stronger effect = lower value 0.962 | locus YOL136C, strain PFK27, stronger effect = lower value 0.838 | locus YOR119C, strain RIO1, stronger effect = lower value 0.831 | [7] 0.829 | locus YOR329C, strain SCD5, stronger effect = lower value 0.97 | locus YPL153C, strain RAD53, stronger effect = lower value 0.68 | locus YPL209C, strain IPL1, stronger effect = lower value 0.976 | [8] 0.869 | locus YPR025C, strain CCL1, stronger effect = lower value 0.957 | locus YPR106W, strain ISR1, stronger effect = lower value 1.01 | locus YPR111W, strain DBF20, stronger effect = lower value 0.976 | strain NNK1, stronger effect = lower value 0.966 | strain TSCII, stronger effect = lower value 0.963
active: locus YDR477W, strain SNF1, stronger effect = lower value 0.634 | [1] 0.55 | locus YKL048C, strain ELM1, stronger effect = lower value 0.737 | locus YLR133W, strain CKI1, stronger effect = lower value 0.679 | locus YMR205C, strain PFK2 (second series), stronger effect = lower value 0.726 | locus YNL020C, strain ARK1, stronger effect = lower value 0.617 | locus YOR061W, strain CKA2, stronger effect = lower value 0.43 | locus YPL031C, strain PHO85, stronger effect = lower value 0.643 | locus YPL204W, strain HRR25, stronger effect = lower value 0.646
